Results filed as inconclusive are left out. The source made the active and inactive calls. Calls follow the shape of the dose curve; as a rule, active = well fitted inhibition curve with a large enough effect; inconclusive = small, poorly fitted or top-dose-only effect; inactive = flat fitted curve, though single readings scatter.
Test: P-glycoprotein substrates identified in KB-8-5-11 adenocarcinoma cell line, qHTS therapeutic library screen (AID 1346987); also: nearly all actives have a fitted effect of over 65% in size
Conditions: KB-8-5-11 (P-gp overexpressing) viability, CellTiter-Glo, 72 h; series mostly up to 44.5 µM; activity change, negative = cytotoxicity: at the top concentration
Outline: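 Human cervical adenocarcinoma KB-8-5-11 cells, selected in colchicine to over-express P-gp and assayed without it, were exposed for 72 h to titrated compounds. An ATP-based luminescent viability signal gave AC50.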
% is scaled to controls: 0 for no effect and ±100 for the full control effect; potency is read from the fitted curve at half-maximal effect.

Row | SMILES | activity change, negative = cytotoxicity | outcome | Potency
1 | CC1=CC(=O)OC(C)(CC(C)(O)C(=O)O)C1 (configuration not stated) | 8.13% (inactive) |  | 
2 | CCn1nnnc1NCc1ccc(C(C)C)cc1 |  | inactive | 
3 | CNC(=O)c1ccc2cc([C@@]3(O)CCn4cncc43)ccc2c1 |  | inactive | 
4 | CC(=O)OC1C=C(C(=O)O)C2(CO)CCC(C)C(C)(CCc3ccoc3)C2C1 (configuration not stated) |  | inactive [at 17.3 µM] | 
5 | CCS(=O)(=O)N1CCC([C@@H](C)n2c(C)c(C(=O)NCc3c(OC)cc(C)[nH]c3=O)c3ccccc32)CC1 |  | inactive | 
6 | COc1cc2c(Nc3ccc(Cl)c(Cl)c3F)ncnc2cc1OCC1C[C@@H]2CN(C)C[C@@H]2C1 (some centres not stated) |  |  | 18.4 µM (active)
7 | COc1ccc(/C=C/C(=O)O[C@@H]2[C@@H](O)[C@H](C)O[C@@H](OC3C4C=COC(O[C@@H]5O[C@H](CO)[C@@H](O)[C@H](O)[C@H]5O)C4C4(CO)OC34)[C@@H]2O)cc1OC (some centres not stated) |  | inactive [at 17.3 µM] | 
8 | CC1C/C=C/C=C\CCCCC(O)C/C=C/C(=O)O1 (configuration not stated) |  | inactive | 
9 | C[C@@H]1O[C@@H](O[C@@H]2[C@@H](O)[C@H](O[C@@H]3[C@@H](O)[C@@H](O)[C@H](O[C@H]4[C@H](OC(=O)[C@]56CCC(C)(C)C[C@H]5C5=CCC7[C@@]8(C)C[C@H](O)[C@H](O[C@@H]9O[C@H](C(=O)O)[C@@H](O)[C@H](O)[C@H]9O)[C@@](C)(CO)C8[C@H](O)C[C@@]7(C)[C@]5(C)CC6)OC[C@H](O)[C@@H]4O)O[C@H]3C)OC[C@H]2O)[C@H](O)[C@H](O)[C@H]1O (some centres not stated) |  | inactive [at 9.29 µM] | 
10 | CC(=O)OC[C@@]12[C@H](O)C[C@]3(C)C(=CCC4[C@@]5(C)CC[C@H](O[C@@H]6O[C@H](C(=O)O)[C@@H](O[C@@H]7O[C@H](CO)[C@@H](O)[C@H](O)[C@H]7O)[C@H](O)[C@H]6O[C@@H]6O[C@H](CO)[C@@H](O)[C@H](O)[C@H]6O)[C@](C)(CO)C5CC[C@]43C)[C@@H]1CC(C)(C)[C@@H](OC(C)=O)[C@@H]2O (some centres not stated) | 4.33% [at 9.29 µM] (inactive) |  | 
11 | COC(=O)C1=C[C@@H](O)[C@@H](O)[C@H](O[C@@H]2O[C@H](COC(=O)/C=C/c3ccccc3)[C@@H](O)[C@H](O)[C@H]2O)C1 | 5.89% [at 17.3 µM] (inactive) |  | 
12 | C=CC(C)(O)CO[C@@H]1O[C@H](CO)[C@@H](O)[C@H](O)[C@H]1O (some centres not stated) | 6.43% (inactive) |  | 
13 | CC[C@H](/C=C/[C@@H](C)[C@H]1CC[C@H]2[C@@H]3CC=C4C[C@@H](O)CC[C@]4(C)[C@H]3CC[C@]12C)C(C)C | 0.93% [at 5.11 µM] (inactive) |  | 
14 | Cc1c(CN(C)C(=O)/C=C/c2cnc3c(c2)CCC(=O)N3)oc2ccccc12 | -15.7% (inactive) |  | 
15 | O=C1Nc2ccc(O)cc2O[C@H]1O[C@@H]1O[C@H](CO)[C@@H](O)[C@H](O)[C@H]1O | 2.44% (inactive) |  | 
16 | CC(=O)N[C@H]1CCN(c2ccc(C3=NOC(CN[S+](=O)([O-])C(C)C)C3)cc2F)C1 (some centres not stated) |  | inactive | 

Row | SMILES | activity change, negative = cytotoxicity | outcome | Potency
17 | C[C@@H]1O[C@@H](O[C@H]2[C@H](O[C@H]3[C@H](O[C@H]4CC[C@@]5(C)C(CC[C@]6(C)C5CC=C5[C@@H]7CC(C)(C(=O)O)C[C@@H](O)[C@]7(C)CC[C@]56C)[C@@]4(C)CO)O[C@H](C(=O)O)[C@@H](O)[C@@H]3O)O[C@H](CO)[C@H](O)[C@@H]2O)[C@H](O)[C@H](O)[C@H]1O (some centres not stated) | 7.09% [at 9.29 µM] (inactive) |  | 
18 | C[C@@H](Nc1cc(NS(=O)(=O)N2CCC2)nc(SCc2cccc(F)c2F)n1)[C@@H](O)CO |  | inactive | 
19 | COc1cc(/C=C/C(=O)OC2CC(C)=C(C(=O)O)/C2=C/CO[C@@H]2O[C@H](CO)[C@@H](O)[C@H](O)[C@H]2O)ccc1O (some centres not stated) |  | inactive [at 17.3 µM] | 
20 | O=C(c1ccc(NS(=O)(=O)c2cccc3cccnc23)cc1)N1CCN(CC2CC2)CC1 | -17% (inactive) |  | 
21 | CC(C)(O)C1CCC2(C)C3C(O)C4C(C13)C42CO (configuration not stated) |  | inactive | 
22 | C=CC1C(O[C@@H]2O[C@H](CO)[C@@H](O)[C@H](O)[C@H]2O)OC=C(C(=O)OC)C1CC(=O)O (some centres not stated) |  | inactive [at 17.3 µM] | 
23 | Cc1nnc(C(C)C)n1C1CC2CCC(C1)N2CC[C@H](NC(=O)C1CCC(F)(F)CC1)c1ccccc1 (some centres not stated) |  | inactive | 
24 | COC(=O)[C@@H]1C2CC3c4[nH]c5ccccc5c4CCN3CC2CC[C@@H]1O (some centres not stated) | 0.704% (inactive) |  | 
25 | CC(=O)c1c(O)cc2cccc3c2c1CC(C)(O)O3 (configuration not stated) | 3.9% (inactive) |  | 
26 | CC(=O)O[C@H]1[C@H](Oc2ccccc2COC(=O)C2(O)C=CCCC2=O)O[C@H](CO)[C@@H](O)[C@@H]1O (some centres not stated) | -1.5% [at 17.3 µM] (inactive) |  | 
27 | C[C@@H](OC(=O)/C=C/c1ccc(O)cc1)C1=C[C@]2(C=C[C@@H]3C(C(=O)O)=CO[C@@H](O[C@@H]4O[C@H](CO[C@@H]5O[C@H](CO)[C@@H](O)[C@H](O)[C@H]5O)[C@@H](O)[C@H](O)[C@H]4O)[C@@H]32)OC1=O |  | inactive [at 17.3 µM] | 
28 | NC(=O)[C@H]1CCCCc2c1[nH]c1ccc(Cl)cc21 | 8.12% [at 17.3 µM] (inactive) |  | 
29 | CCNC(=O)[C@H]1O[C@H](n2cnc3c(NCC(c4ccccc4)c4ccccc4)nc(C(=O)NCCNC(=O)NC4CCN(c5ccccn5)CC4)nc32)[C@H](O)[C@@H]1O |  | inactive | 
30 | O=S(=O)(NC1CCNCC1)c1cc(S(=O)(=O)c2ccccc2)ccc1C(F)(F)F |  | inactive | 
31 | CN[C@@H]1[C@@H](O)[C@@H](O[C@@H]2[C@@H](O)[C@H](O[C@H]3O[C@H](CN)[C@@H](O)[C@H](O)[C@H]3O)[C@@H](N)C[C@H]2NC(=O)[C@@H](O)CN)OC[C@]1(C)O |  | inactive | 
32 | CO[C@@H](Cc1ccc(OCCc2nc(-c3ccccc3)oc2C)c2ccsc12)C(=O)O |  | inactive | 

Reference: PubChem BioAssay (NCATS)
